Data from the supplement of paper PMC11732987, “Enantioselective OTUD7B fragment discovery through chemoproteomics screening and high-throughput optimisation” (Communications Chemistry, 2025).

Assays:
Assay in all cases: log2 ratio of Biotin-Ahx-Ub-VS probe labelling (fragment/DMSO); higher = less target engagement (more negative = stronger competition), active = hit call of the paper (q ≤ 0.05, log2 ratio ≤ -1)
Settings in all cases: compound concentration: 200 uM; treatment time: 3 h
OTUD6B = target: T1, OTUD6B (UniProt Q8N6M0)
T1 sequence (whole entry): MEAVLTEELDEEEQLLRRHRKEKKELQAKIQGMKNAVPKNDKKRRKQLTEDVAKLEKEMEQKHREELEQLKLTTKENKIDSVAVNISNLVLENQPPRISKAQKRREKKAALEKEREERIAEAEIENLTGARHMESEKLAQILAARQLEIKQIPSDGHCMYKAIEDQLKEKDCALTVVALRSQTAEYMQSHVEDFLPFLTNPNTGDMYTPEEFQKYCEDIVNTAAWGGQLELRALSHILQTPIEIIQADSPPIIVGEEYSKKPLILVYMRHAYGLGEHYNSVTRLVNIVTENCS
Method in brief: (§1)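 HEK293T lysate (495 µg per sample, in Tris/CHAPS/IGEPAL buffer with protease inhibitors) was exposed in triplicate for 3 h to fragment at 200 µM or to vehicle, then to Biotin-Ahx-Ub-VS at 0.5 µM final for 1 h. Labelled DUBs were enriched on NeutrAvidin, digested with LysC and trypsin, and analysed by diaPASEF LC-MS/MS. Spectronaut label-free quantities were normalised to the global median, and values are average log2 ratios of fragment over vehicle from an unpaired t-test. Only proteins with ≥2 unique peptides were used.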

OTUD7B = target: T2, OTUD7B (UniProt Q6GQQ9)
T2 sequence (whole entry): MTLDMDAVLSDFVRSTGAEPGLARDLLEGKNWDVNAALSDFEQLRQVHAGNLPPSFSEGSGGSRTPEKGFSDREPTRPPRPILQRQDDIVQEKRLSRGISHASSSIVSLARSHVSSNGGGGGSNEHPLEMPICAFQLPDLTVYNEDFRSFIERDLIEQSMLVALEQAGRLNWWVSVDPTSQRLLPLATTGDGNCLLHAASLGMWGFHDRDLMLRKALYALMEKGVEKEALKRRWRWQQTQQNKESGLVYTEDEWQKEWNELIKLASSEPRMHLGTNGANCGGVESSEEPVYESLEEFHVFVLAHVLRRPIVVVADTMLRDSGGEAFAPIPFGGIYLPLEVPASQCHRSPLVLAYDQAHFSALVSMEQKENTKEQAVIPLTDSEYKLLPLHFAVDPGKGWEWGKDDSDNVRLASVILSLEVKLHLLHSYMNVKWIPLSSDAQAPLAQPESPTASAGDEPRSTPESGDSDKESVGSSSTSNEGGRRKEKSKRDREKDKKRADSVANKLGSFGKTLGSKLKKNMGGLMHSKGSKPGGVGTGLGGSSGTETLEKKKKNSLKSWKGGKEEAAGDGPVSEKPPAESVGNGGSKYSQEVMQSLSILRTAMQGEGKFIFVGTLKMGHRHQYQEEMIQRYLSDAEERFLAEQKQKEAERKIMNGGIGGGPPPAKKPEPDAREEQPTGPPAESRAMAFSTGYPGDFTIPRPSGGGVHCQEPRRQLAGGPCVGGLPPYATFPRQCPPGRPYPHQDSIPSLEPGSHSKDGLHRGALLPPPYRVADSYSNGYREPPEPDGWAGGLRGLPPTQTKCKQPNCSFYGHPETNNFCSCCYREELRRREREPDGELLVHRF
Method in brief: as §1

PRPF8 = PRPF8 (UniProt Q6P2Q9)
Method in brief: as §1

PSMD7 = target: T3, PSMD7 (UniProt P51665)
T3 sequence (whole entry): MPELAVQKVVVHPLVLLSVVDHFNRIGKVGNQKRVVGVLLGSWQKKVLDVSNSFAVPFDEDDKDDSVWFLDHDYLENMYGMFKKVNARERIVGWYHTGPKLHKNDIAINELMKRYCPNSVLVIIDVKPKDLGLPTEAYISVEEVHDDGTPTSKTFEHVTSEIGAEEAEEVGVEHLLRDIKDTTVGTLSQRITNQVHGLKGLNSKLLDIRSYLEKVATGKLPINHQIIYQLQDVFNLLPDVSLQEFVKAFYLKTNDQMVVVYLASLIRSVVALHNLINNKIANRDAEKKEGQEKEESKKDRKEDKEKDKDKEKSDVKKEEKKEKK
Method in brief: as §1

UCHL1 = UCHL1 (UniProt P09936)
UCHL1, sequence (P09936 whole entry, looked up): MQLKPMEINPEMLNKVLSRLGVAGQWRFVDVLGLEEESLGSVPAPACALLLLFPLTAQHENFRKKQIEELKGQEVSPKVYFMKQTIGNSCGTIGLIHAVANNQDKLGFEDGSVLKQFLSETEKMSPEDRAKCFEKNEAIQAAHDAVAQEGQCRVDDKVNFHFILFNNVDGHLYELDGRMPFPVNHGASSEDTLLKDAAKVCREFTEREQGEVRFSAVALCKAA
Method in brief: as §1

UCHL3 = target: T4, UCHL3 (UniProt P15374)
T4 sequence (whole entry): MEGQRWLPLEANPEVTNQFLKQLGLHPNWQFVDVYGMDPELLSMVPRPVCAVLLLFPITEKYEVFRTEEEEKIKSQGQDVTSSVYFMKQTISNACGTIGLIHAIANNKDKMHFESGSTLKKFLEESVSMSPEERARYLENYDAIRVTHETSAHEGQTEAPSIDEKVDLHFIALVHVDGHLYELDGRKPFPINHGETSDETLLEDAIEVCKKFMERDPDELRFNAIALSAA
Method in brief: as §1

UCHL5 = target: T5, UCHL5 (UniProt Q9Y5K5)
T5 sequence (whole entry): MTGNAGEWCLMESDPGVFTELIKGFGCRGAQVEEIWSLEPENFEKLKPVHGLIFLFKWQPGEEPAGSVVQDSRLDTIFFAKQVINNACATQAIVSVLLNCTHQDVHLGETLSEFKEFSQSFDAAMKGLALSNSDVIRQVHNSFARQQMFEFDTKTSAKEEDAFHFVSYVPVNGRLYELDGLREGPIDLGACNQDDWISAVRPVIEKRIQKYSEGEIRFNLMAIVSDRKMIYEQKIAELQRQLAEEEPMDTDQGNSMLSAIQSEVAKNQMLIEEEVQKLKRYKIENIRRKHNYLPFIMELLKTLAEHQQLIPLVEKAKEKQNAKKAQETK
Method in brief: as §1

USP10 = USP10 (UniProt Q14694)
USP10, sequence (Q14694 whole entry): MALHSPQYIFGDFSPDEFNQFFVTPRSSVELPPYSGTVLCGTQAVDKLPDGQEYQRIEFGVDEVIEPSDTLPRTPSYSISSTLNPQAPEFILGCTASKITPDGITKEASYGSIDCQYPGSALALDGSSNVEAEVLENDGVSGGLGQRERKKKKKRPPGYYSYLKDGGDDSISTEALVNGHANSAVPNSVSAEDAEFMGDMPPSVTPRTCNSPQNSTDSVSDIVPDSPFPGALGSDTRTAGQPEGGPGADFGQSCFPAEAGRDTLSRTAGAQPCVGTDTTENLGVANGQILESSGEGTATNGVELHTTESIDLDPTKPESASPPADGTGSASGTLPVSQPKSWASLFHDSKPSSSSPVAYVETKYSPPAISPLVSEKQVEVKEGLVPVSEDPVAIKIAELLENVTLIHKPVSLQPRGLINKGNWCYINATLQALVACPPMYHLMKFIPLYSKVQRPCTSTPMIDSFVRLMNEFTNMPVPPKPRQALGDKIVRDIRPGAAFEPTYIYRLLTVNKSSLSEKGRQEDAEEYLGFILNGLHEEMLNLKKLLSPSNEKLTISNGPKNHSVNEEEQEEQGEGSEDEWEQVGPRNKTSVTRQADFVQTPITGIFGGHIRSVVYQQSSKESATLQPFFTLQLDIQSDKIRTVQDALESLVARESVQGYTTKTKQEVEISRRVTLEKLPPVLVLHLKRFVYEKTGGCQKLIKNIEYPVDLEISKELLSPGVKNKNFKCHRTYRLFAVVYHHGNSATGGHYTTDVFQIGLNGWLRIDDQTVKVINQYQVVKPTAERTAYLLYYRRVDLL
Method in brief: as §1

USP15 = target: T6, USP15 (UniProt Q9Y4E8)
T6 sequence (whole entry): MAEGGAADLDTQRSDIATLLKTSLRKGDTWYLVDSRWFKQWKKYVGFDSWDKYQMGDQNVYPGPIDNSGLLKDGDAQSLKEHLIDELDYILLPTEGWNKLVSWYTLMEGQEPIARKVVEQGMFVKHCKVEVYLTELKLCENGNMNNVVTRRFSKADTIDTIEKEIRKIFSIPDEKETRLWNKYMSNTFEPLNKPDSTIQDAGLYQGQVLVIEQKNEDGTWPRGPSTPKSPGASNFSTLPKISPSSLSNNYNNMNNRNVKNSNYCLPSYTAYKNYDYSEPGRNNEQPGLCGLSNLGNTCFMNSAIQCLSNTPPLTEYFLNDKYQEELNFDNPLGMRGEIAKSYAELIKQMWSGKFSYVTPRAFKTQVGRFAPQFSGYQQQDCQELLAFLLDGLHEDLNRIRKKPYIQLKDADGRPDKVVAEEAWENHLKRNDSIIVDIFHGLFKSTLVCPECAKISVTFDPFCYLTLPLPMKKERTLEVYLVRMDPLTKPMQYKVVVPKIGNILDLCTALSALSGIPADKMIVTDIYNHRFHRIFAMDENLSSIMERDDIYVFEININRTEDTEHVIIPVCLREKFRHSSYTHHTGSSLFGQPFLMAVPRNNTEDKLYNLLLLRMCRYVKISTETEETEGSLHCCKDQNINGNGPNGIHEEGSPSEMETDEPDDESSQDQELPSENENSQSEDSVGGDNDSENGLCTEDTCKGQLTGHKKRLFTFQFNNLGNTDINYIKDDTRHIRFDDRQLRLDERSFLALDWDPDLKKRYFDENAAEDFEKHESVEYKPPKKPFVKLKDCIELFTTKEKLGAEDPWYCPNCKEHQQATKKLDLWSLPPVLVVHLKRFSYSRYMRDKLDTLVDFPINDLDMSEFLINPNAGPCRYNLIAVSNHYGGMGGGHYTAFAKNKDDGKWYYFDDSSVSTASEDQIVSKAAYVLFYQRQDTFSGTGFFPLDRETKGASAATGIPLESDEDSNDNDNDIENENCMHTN
Method in brief: as §1

USP16 = USP16 (UniProt Q9Y5T5)
USP16, sequence (Q9Y5T5 whole entry, looked up): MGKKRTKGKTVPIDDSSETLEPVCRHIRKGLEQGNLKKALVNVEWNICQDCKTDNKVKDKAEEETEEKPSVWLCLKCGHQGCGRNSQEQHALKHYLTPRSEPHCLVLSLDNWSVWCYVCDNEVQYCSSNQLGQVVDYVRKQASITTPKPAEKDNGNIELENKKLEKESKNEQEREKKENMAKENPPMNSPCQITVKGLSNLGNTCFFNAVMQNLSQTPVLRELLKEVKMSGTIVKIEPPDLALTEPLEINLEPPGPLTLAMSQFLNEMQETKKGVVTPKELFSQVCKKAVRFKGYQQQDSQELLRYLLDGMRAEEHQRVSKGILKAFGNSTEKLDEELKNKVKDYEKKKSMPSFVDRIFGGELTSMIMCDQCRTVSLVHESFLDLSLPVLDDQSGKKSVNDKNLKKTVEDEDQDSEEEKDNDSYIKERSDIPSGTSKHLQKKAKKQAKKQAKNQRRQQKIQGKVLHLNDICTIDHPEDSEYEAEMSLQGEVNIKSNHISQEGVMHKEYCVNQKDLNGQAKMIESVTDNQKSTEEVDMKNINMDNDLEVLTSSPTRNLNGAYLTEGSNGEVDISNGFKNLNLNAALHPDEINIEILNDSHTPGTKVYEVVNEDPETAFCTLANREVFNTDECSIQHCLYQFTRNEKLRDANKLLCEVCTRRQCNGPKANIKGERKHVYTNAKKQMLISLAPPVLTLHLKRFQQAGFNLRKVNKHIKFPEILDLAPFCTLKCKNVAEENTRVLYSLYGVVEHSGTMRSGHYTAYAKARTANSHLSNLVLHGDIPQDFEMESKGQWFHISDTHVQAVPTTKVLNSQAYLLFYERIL
Method in brief: as §1

Measured: log2 ratio of Biotin-Ahx-Ub-VS probe labelling

CC(=O)C1CCCCN1C(=O)CCl (stereo not given)
inactive: OTUD6B 0.00453 | OTUD7B -0.279 | PRPF8 0.0549 | PSMD7 0.203 | UCHL3 0.181 | UCHL5 -0.0871 | USP10 -0.0595 | USP15 -0.162 | USP16 -0.109
active: UCHL1 -1.44
